# From PubChem BioAssay
# 3T3 cytotox: cytotoxic compounds in NIH 3T3 cells. NIH 3T3 viability, CellTiter-Glo ATP luminescence, 48-72 h. Potency, µM (doses to about 96.7 µM), for the others: at the top dose activity change, negative = cytotoxicity, actives largely listed as inhibitors. 94,000 tested, 4.3% active; note: % is set by controls: 0 for no effect and ±100 for the full control effect; nearly all actives have a fitted effect of over 55% in size
#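 Viability of NIH 3T3 cells after 48 or 72 hr compound treatment at 37 °C was assessed by CellTiter-Glo, with luminescence imaged following a 10 min room-temperature step.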
# hNpr1 antagonist: blocks ANP-stimulated signaling of human Npr1 receptor; HEK293 hNpr1 GloSensor cGMP, ANP-stimulated luminescence; 76,000 tested, 1.6% active; P16066; Potency, µM (highest dose often 46.3 µM), without a hit: top-dose activity change, negative = inhibition, usual class: inhibitors; calls by dose curve; note: % is set by controls: 0 for no effect and ±100 for the full control effect; nearly all actives have a fitted effect of over 60% in size
#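 Compound pre-incubated 30 min at room temperature on GloSensor-loaded HEK293 cells stably carrying hNpr1 and the pGS-40F cGMP biosensor. Stimulation uses hNppA at 0.1 nM final; luminescence is taken at baseline and 20 min post-agonist.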
# HEK293 tox: cytotoxic compounds in HEK 293 cells. 94,000 tested, 6.6% active. HEK 293 viability, ATP luminescence (CellTiter-Glo), 48-72 h. Potency, µM (series often up to 115 µM), for inactives: top-dose activity change, negative = cytotoxicity, usual class: inhibitors. AID 1345083; note: % is set by controls: 0 for no effect and ±100 for the full control effect; nearly all actives have a fitted effect of over 60% in size
#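 Pintool-delivered compounds were incubated with HEK 293 cells (250 cells/well) at 37 degree Celsius for 48 or 72 hr. ATP-dependent luminescence (CellTiter-Glo) then reported remaining viable cells.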
# FLuc inh-1: Photinus pyralis luciferase inhibition; 76,000 tested, 2.5% active; purified P. pyralis luciferase, luminescence, biochemical; P08659; Potency, µM (series often up to 115 µM), usual class: inhibitors; AID 1347043; note: % is set by controls: 0 for no effect and ±100 for the full control effect; nearly all actives have a fitted effect of over 65% in size
#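 Biochemical qHTS: compound (6-point titration) added to 10uM D-luciferin plus 10uM ATP in Tris acetate pH 7.5 buffer with Mg, Tween-20 and BSA, then purified enzyme at 10nM; light output imaged.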
# FLuc SDR no ATP: binders stabilizing firefly luciferase, without ATP | shares compounds with FLuc inh-1 | Purified FLuc-C-HiBiT, Nano-Glo HiBiT luminescence, no ATP | Potency, µM (series often up to 32.7 µM), for the others: at the top dose activation (signal gain), most hits filed as activators | 1,300 tested, 7.8% active; note: nearly all actives have a fitted effect of over 55% in size
# FLuc SDR ATP: stabilizes firefly luciferase with ATP present; shares compounds with FLuc inh-1; purified FLuc-C-HiBiT + ATP, HiBiT complementation luminescence; Potency, µM (doses to about 32.7 µM), without a hit: at the highest dose activation (gain of signal), usual class: activators; 1,300 tested, 8.7% active;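 note: signal reports ligand binding via conformational change of the enzyme rather than luciferase catalysis; % of control where 0% means no effect; nearly all actives have a fitted effect of over 55% in size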
# FLuc inh-2: inhibitors of firefly luciferase enzymatic activity | Potency, µM (top dose mostly 32.7 µM), for the others: at the highest dose activity change, negative = inhibition, usual class: inhibitors | 1,300 tested, 42% active | purified FLuc-C-HiBiT enzyme, luciferin luminescence | shares compounds with FLuc inh-1; note: % is set by controls: 0 for no effect and ±100 for the full control effect; nearly all actives have a fitted effect of over 70% in size
# * hit, by the source's call; i = inactive; u = inconclusive; x = no result given; [ ] = remark or other dose. This is a sample that favours compounds with a hit; in the whole collection about 11% have one here. Unless noted, calls come from the whole dose curve; as a rule, active = well fitted curve in the direction sought with a large enough effect; inconclusive = small, poorly fitted or top-dose-only effect, or another doubt; inactive = no such curve, though single readings can be large; an effect the other way counts as inactive or inconclusive. Potency is the fitted concentration of half-maximal effect.
SMILES,3T3 cytotox,hNpr1 antagonist,HEK293 tox,FLuc inh-1,FLuc SDR no ATP,FLuc SDR ATP,FLuc inh-2
O=C(O)COCC(=O)N[C@H]1CCN2C(=O)c3cc(/C=C/c4ccccc4)ccc3NC(=O)[C@H]12,i,2.3%,4.6%,7.94µM*,29.1%,u,u
CCOC(=O)C1CCCN(C(=O)C2CCc3nnc(-c4cccc(C(F)(F)F)c4)n32)C1 (centres undefined),u,x,-14.7%,x,x,x,x
O=c1n(CCn2cccc2)nc(C2CCCNC2)n1-c1ccccc1 (centres undefined),i,5.2%,-7.6%,i,x,x,x
COc1ccccc1CN1CC[C@@H](CO)N(C)c2nc(C)ccc2C1,u,-11.7%[70.6 µM],u,i,x,x,x
O=C(NCc1cccnc1)c1nc(-c2cccc(F)c2)c2cnccn12,-24.6%,-19.1%,u,i,x,x,x
CC1(COc2cccnc2)COc2ccc(C(=O)NCC3CCOCC3)cc2N1 (centres undefined),-29.2%[138 µM],-1.5%[70.6 µM],u,i,x,x,x
Cc1cc2c(c(-c3nc4ccccc4s3)c1)OC(CNC(=O)CCc1cccnc1)C2 (centres undefined),x,x,x,x,14.4%,8.9%,u
O=C(NC1CC1)c1ccc2nnc(-c3cccc(C(F)(F)F)c3)n2c1,u,x,-23.7%,x,x,x,x
COc1cccc(CC(=O)Nc2ccc(-c3nc4ccccc4s3)cc2)c1,x,x,x,x,23.9%,19.4%,u
CN1C(=O)CCC2(CNC(=O)COc3ccccc3)CCC=C12 (centres undefined),-19.9%,x,-8.0%,x,x,x,x
O=C(C1CCCN1C(=O)NC1CCCC1)N1CCC(c2ccccc2)CC1 (centres undefined),u,x,-18.3%,x,x,x,x
O=C(Nc1ccccc1)c1nc2c(o1)CCN(Cc1ccccn1)CC2,u,u,u,3.98µM*,26.0%[49.3 µM],u,u
CC(C)c1ccccc1OCC(=O)c1ccc2c(c1)N(CC(=O)N1CCCCC1)C(=O)CO2,u,-3.3%,u,i,x,x,x
COC1CCN(C(=O)C2(C)CN(Cc3ccccc3)Cc3ccc(Nc4ccccc4)nc32)CC1 (centres undefined),u,-17.1%,u,i,x,x,x
O=C(Nc1ccc(F)c(F)c1)c1cc2n(n1)CC(c1ccc(Cl)cc1)OC2 (centres undefined),u,u,u,i,x,x,x
CCCCC(=O)Nc1cccc(-c2nc3ccccc3s2)c1,x,x,x,x,16.1%,12.4%,u
CCOc1ccccc1C(=O)N[C@@H]1CN(Cc2ccncc2)C[C@H]1CN(C)C,u,-2.6%,u,i,x,x,x
COc1ccc(C2Cn3cnc(C(=O)N4CCC(C(=O)NCC5CC5)CC4)c3CO2)cc1 (centres undefined),i,-0.7%,-7.8%,i,x,x,x
COc1cccc(-c2noc(-c3ccc(-c4cn[nH]c4)nc3)n2)c1OC,-21.1%,1.4%,-29.5%,i,x,x,x
COc1ccc(NC(=O)N2CCc3c(C(=O)Nc4ccc5c(c4)OCO5)cccc32)cc1,-20.9%,12.6µM*,u,2.82µM*,15.1%,1.24µM*,0.881µM*
C[S+](=O)([O-])CCn1ncc2cc(OCc3cccc(-c4ccc(F)cc4)c3)ccc21,u,25.1µM*,u,10µM*,13.1%[49.3 µM],11.7%[49.3 µM],u
CCN(CC)C(=O)CC[C@@H]1CNC(=O)[C@@H]2C[C@H](NCc3cccs3)CN12,u,-2.4%[70.6 µM],2.3%[172 µM],i,x,x,x
COc1ccccc1C(=O)Nc1onc2c1CCCC2,x,x,x,x,13.7%,u,9.89µM*
O=C(Nc1ccc2oc(-c3ccccc3F)nc2c1)c1ccccc1Cl,x,x,x,x,20.1%,16.6%,u
COc1cc(CNC(=O)c2nc3nc(-c4ccccc4)c(Cl)cc3n2C)cc(OC)c1,-27.7%[138 µM],-9.1%[70.6 µM],u,i,x,x,x
SMILES,3T3 cytotox,hNpr1 antagonist,HEK293 tox,FLuc inh-1,FLuc SDR no ATP,FLuc SDR ATP,FLuc inh-2
O=C(c1cccc(O)c1)N1CCc2c(n(Cc3cccnc3)n(-c3ccccc3)c2=O)C1,u,2.3%[70.6 µM],i,i,x,x,x
COC(=O)[C@@H]1Cc2c[nH]c3cccc(c23)[C@H](CC(C)C)N1,-7.1%[230 µM],5.8%[70.6 µM],u,i,x,x,x
C[S+](=O)([O-])CCn1ncc2cc(OCc3cccc(-c4ccccc4O)c3)ccc21,u,31.6µM*,35.5µM*,3.98µM*,18.9%[49.3 µM],16.1%[49.3 µM],14.3µM*
COc1ccccc1-c1[nH]ncc1CN1CCCC(C(=O)NCc2ccccc2)CCNC(=O)CC1 (centres undefined),i,-0.2%,-1.1%,i,x,x,x
O=C(NCc1ccc2c(c1)OCO2)C1CCN(c2cc(C(F)(F)F)ncn2)CC1,u,u,u,10µM*,15.6%,17.3%,u
CC(=O)N1CCNc2cc(Nc3ccc(F)cc3)ncc2C1,u,u,u,2.24µM*,u,u,5.7µM*
Cc1cc(C)c(CNC(=O)c2nc(-c3cccc(F)c3)cc3c2ccn3C)c(=O)[nH]1,-28.6%[138 µM],1.2%[70.6 µM],u,i,x,x,x
COc1ccc(CN2CC3(CCN(S(=O)(=O)c4ccccc4Cl)CC3)C2=O)cc1,u,-19.6%,u,i,x,x,x
COc1ccc(C(=O)NCCC2CCN(C(=O)Nc3cc(F)cc(F)c3)CC2)cc1,-29.8%,-25.9%,u,6.31µM*,u,14.8%,u
Cc1nc(N2CCCCC2)n(CC(=O)Nc2ccc(F)cc2)c(=O)c1C,u,-5.8%,u,i,x,x,x
COc1ccccc1OC(C)C(=O)Nc1cccc(-c2nc3ccccc3s2)c1 (centres undefined),x,x,x,x,9.8%,7.3%,u
O=C(NCc1ccc2c(c1)OCO2)C1CCN(C(=O)c2ncn3c2COC(c2ccccc2)C3)CC1 (centres undefined),i,-24.2%,14.2%,7.94µM*,15.9%,u,7µM*
Clc1cccc(-n2ncc3c(N4CCC(Cc5ccccc5)CC4)ncnc32)c1,x,x,x,x,10.4%,7.4%,-3.6%
O=C(O)c1ccc(-c2noc(-c3ccc(Cl)cc3)n2)cc1,x,x,x,x,u,1.4µM*,0.785µM*
O[C@H]1CC[C@@H](Cc2cc(-c3ccc(F)cc3)on2)O[C@@H]1CNC1CCOCC1,0.0%[174 µM],-29.8%[70.6 µM],i,u,x,x,x
CNC(=O)c1cc(C2CC2)nc2onc(C3CCN(C(=O)c4cccnc4)CC3)c12,-16.2%,x,-0.2%,x,x,x,x
